Assay outcomes (PubChem BioAssay)
INS-1E GSIS act = primary screen for activators of insulin secretion dependent on glucose, INS-1E cells, GLuc reporter luminescence | INS-1E GLuc reporter insulin secretion, 2-3 h | activation, % at 16.6 µM | actives 0.61% (n = 370,000) | AID 743287;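 active = lowest replicate activation of at least 40%, so every replicate reaches that level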;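 also: 0% = median of neutral control wells and 100% = median of IBMX positive control wells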
Neddyl block = blocks human cullin neddylation; inhibition, % at 25 µM; actives 0.58% (n = 360,000); P61081+Q13564; TR-FRET cullin neddylation, biochemical; in the data active = inhibition above about 36%
dFosB activator = mouse delta FosB homodimer activation. P13346. purified delta FosB, TAMRA-CDK5 oligo fluorescence polarization; percent of positive-control signal above neutral wells. activation, % at 25 µM. actives 0.99% (n = 340,000);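 active = mean activation above about 17%, with every replicate also reaching it, limit read from the data, passing the limit was not always enough; inconclusive = only one of the two conditions met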
Target sequence (P13346 whole entry, looked up): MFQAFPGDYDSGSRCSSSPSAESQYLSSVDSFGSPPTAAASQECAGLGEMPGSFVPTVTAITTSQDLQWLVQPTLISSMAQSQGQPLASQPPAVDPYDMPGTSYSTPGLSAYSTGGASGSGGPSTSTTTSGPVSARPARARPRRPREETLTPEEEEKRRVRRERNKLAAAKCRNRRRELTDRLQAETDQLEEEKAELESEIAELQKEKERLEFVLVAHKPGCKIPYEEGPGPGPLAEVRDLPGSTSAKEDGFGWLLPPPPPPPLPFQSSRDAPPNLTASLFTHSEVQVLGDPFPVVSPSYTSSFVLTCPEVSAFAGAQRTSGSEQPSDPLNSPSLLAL
Vif inh = blocks HIV Vif function; HEK293T cells, Vif self-association by quenched fluorescence, imaging, 24 h; inhibition, % at 7.49 µM; actives 0.35% (n = 340,000); in the data active = inhibition above about 50%, passing the limit was not always enough; inconclusive = no clear call, values can overlap the other calls; inactive = below about 31%
A1 inh = inhibitors of the anti-apoptotic protein A1, read as caspase activation. caspase activation, % (test concentration not listed). actives 0.066% (n = 330,000). MEF A1-2A-BIM cells, Caspase-Glo 3/7 luminescence, 3 h; percent of clofoctol response, vehicle zero;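 active = over half of replicate activation scores above 10%, or exactly half above 10 with the replicate mean above 10; inconclusive = replicate mean below 10 yet half the replicates above 10; inactive = over half of replicates below 10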
Neddyl inh conf = cullin neddylation inhibition, confirmation. shares compounds with Neddyl block. TR-FRET cullin neddylation biochemical assay. calls only at 25 µM. actives 13% (n = 1,800). AID 652217; in the data active = inhibition above about 40%;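 also: neddylation substrate is the cullin 1 ring ligase complex with SKP2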
Starred values were filed as active, the others as inactive; i = inactive; ? = inconclusive; . = no result shown; + = active, no number; ! = a repeat was not active. An excerpt weighted towards active compounds, which were near 1.9% of everything screened.

SMILES | INS-1E GSIS act | Neddyl block | dFosB activator | Vif inh | A1 inh | Neddyl inh conf
NC(N)=NC(=O)c1nc(Cl)c(N)nc1N | 12 | 40*! | 4 | -2 | 0 | i
Cc1nnc(SCc2cc(=O)oc3cc(O)ccc23)n1Cc1ccccc1 | -3 | 54* | -3 | 1 | 0 | i
O=c1c2ccccc2sc2ccccc12 | -1 | -93 | -7 | 4 | . | .
COc1ccc(C(=O)c2sc(Nc3ccccc3)nc2N)cc1 | 32 | 9 | -1 | -1 | 0 | .
COc1cc2ccccc2cc1C(=O)OCC(=O)N(CC(C)C)c1c(N)n(Cc2ccccc2)c(=O)[nH]c1=O | -1 | 47* | 6 | 5 | 1 | i
CCc1ccc(-c2ccc3nnc(SCC(N)=O)n3n2)cc1 | -2 | 44* | -16 | 7 | -3 | i
CC1=CC(=O)C(C(C)C)=C/C1=N/OS(=O)(=O)c1ccccc1 | . | -7 | -3 | -5 | 27* | .
Cc1ccc(N(C(=O)c2snc(C(N)=O)c2N)C(C(=O)NCC2CCCO2)c2ccc3ncccc3c2)cc1 (stereo not drawn) | 7 | 43* | -4 | -3 | . | i
CCN(C(=O)COC(=O)c1ccccc1NCc1ccco1)c1c(N)n(Cc2ccccc2)c(=O)[nH]c1=O | -17 | . | -11 | -3 | . | .
CNc1nc(OCC#N)nc(N2CCCCC2)n1 | 44* | 15 | -3 | -4 | 0 | .
CS(=O)(=O)N1[C@H](CO)[C@H](c2ccccc2-c2ccc(F)cc2)[C@@H]1C#N | -6 | . | . | . | . | .
COc1cc(CN2CCc3ccccc3C2)cc([N+](=O)[O-])c1O | 11 | -33 | 1 | -6 | 1 | .
COc1cc2c(cc1OC)C(C)N(Cc1ccc3c(c1)OCO3)CC2 (stereo not drawn) | 4 | 2 | 4 | -2 | 2 | .
COc1cc2[nH]c(=O)n3nc(-c4ccccc4)nc3c2cc1OC | . | . | -33 | -2 | 0 | .
N[C@H]1CC[C@@H](CCn2cc(-c3ccccn3)nn2)O[C@H]1CO | 8 | . | . | . | . | .
CC(=O)NC[C@@H]1[C@@H](c2ccc(-c3cccnc3)cc2)[C@H](CO)N1C(=O)C1CCC1 | 4 | . | . | . | . | .
CN=C1c2cc3cc(OC)ccc3n2CCN1Cc1ccccc1 | . | 41* | 3 | 1 | . | i
COCCCn1cnc2c(c1=O)c1nc3ccccc3nc1n2CCc1ccccc1 | . | 54* | -48 | -2 | . | i
CCn1c(CCNS(=O)(=O)c2ccccc2Br)nnc1SC | 13 | 1 | -2 | 54* | 0 | .
CSc1ccc(/C=N/NC(=O)c2ccc(C)c(C)c2)cc1 | -9 | 17 | 15 | 0 | 1 | .
O=C(Cc1ccccn1)N[C@@H]1CC[C@@H](CCn2cc(-c3ccc(F)cc3)nn2)O[C@H]1CO | -8 | . | . | . | . | .
Cc1ccc(-c2nnn(CC(=O)N(CC3CCCO3)C(C(=O)NC3CCCCC3)c3ccc(F)cc3)n2)o1 (stereo not drawn) | -17 | 0 | 25* | 8 | 0 | .
O=C(NNC(=O)C1C2CCCCC21)c1coc(=O)c(Br)c1 (stereo not drawn) | 8 | 39* | -4 | 3 | 0 | i
COc1cc(C2C(C#N)=C(N)N(c3ccc(F)cc3)C3=C2S(=O)(=O)CC3)ccc1O (stereo not drawn) | -11 | 47* | -15 | 10 | -1 | i
COc1ccc(/C=c2\s/c(=C(/C#N)C(=O)NCc3ccco3)n(-c3ccccc3)c2=O)cc1 | 1 | 47* | -8 | ? | -1 | i
SMILES | INS-1E GSIS act | Neddyl block | dFosB activator | Vif inh | A1 inh | Neddyl inh conf
O=C1NC(c2cccs2)Nc2sc3c(c21)CCCC3 (stereo not drawn) | 54 | 44* | -14 | 3 | -5 | i
COc1cc(/C=C(\CC(=O)O)c2nc3ccccc3s2)ccc1OCC(=O)Nc1ccccc1F | -5 | 36* | -10 | 3 | . | i
O=c1[nH]c(/C(Cl)=C/c2cccc(F)c2)nc2cc(C(F)(F)F)ccc12 | 5 | 41* | 5 | 3 | -2 | i
Cc1ccc([N+](=O)[O-])cc1NC(=O)c1ccccc1 | 23 | -36 | -2 | 0 | 1 | .
Cc1ccc(N2C(=O)CC(N3CCN(c4ccc(F)cc4)CC3)C2=O)c(C)c1 (stereo not drawn) | -14 | 2 | -5 | 0 | 1 | .
CC(=O)Nc1cc(-c2cccc(C(=O)NCCN(C)C)c2)cn2c(-c3cccc(C(F)(F)F)c3)cnc12 | 170* | 11 | . | 22 | . | .
CN1CCc2c(sc(NC(=O)c3ccc(S(=O)(=O)N4CCCCCC4)cc3)c2C(N)=O)C1 | . | 20 | 54* | i | -1 | .
COC(=O)c1ccc(CN(c2ccccn2)S(=O)(=O)c2ccccc2)cc1 | . | 41* | -4 | 1 | 1 | i
O=C(NN1CCCCC1)c1cnn2c(C(F)F)cc(-c3ccccc3)nc12 | 5 | -5 | -12 | 6 | 0 | .
Cc1ccc2cc3cc(C(=O)NCCN4CCOCC4)oc3nc2c1 | . | 65* | -27 | -4 | 0 | +
CCCCN(CC)CCCNC(=S)Nc1ccc2nc(N3CCN(C)CC3)cc(C)c2c1 | 10 | 16 | 15 | -2 | 2 | .
CCOC(=O)c1ccccc1N=Cc1c(O)c2ccccc2oc1=O | 8 | 40* | -1 | 12 | 1 | i
COc1ccc(NS(=O)(=O)c2ccc(N/N=C/c3ccc(N4CCOCC4)cc3)c([N+](=O)[O-])c2)cc1 | . | 1 | -6 | -5 | 0 | .
C=C1C(=O)[C@]23C[C@H]1CC[C@H]2[C@]1(C)[C@@H](OC(C)=O)CC[C@@](C)(C(=O)O)[C@H]1C[C@@H]3O | 84* | 5 | . | 12 | . | .
C[C@H]1CCCCO[C@@H](CN(C)Cc2ccccc2)[C@@H](C)CN([C@@H](C)CO)C(=O)c2cc(NC(=O)Nc3ccc(C(F)(F)F)cc3)ccc2O1 | 8 | . | . | . | . | .
CN(C)C(=O)C[C@H]1CC[C@@H]2[C@H](COc3ccc(NC(=O)C4CCC4)cc3C(=O)N2C)O1 | 12 | . | . | . | . | .
COc1ccc(NC(=O)Nc2ccc3c(c2)C(=O)N([C@H](C)CO)C[C@H](C)[C@H](CN(C)C(=O)Nc2c(C)noc2C)O3)cc1 | 20 | . | . | . | . | .
COc1ccccc1-c1nnc(SCC(=O)N2CCC(C)CC2)o1 | . | 2 | -1 | -3 | 0 | .
O=C(Nc1ccccc1C(=O)NC(Cc1ccccc1)C(=O)O)c1ccccc1 (stereo not drawn) | 9 | 2 | 4 | 5 | 0 | .
CCN(C(=O)CSc1nnc(NCc2ccccc2)s1)C1CCS(=O)(=O)C1 (stereo not drawn) | 1 | 5 | -4 | -17 | 1 | .
